We go through 10 molecules from PubChem BioAssay (EPA / NIEHS).

Records with an inconclusive call do not appear. Activity calls are given as the source filed them. The calls were made as follows, unless noted: active = hit-call score of the fitted dose curve at least 0.9, where 1 is the maximum; inactive = score below 0.9.

Experiment [1] can be described thus: ATG_M_06_TRANS: Attagene TRANS-FACTORIAL HepG2 Assay for M06 Transcription Factor (Internal Marker) (AID 2282983; active = hit-call score of the fitted dose curve at least 0.9, where 1 is the maximum). The note with it: HepG2 Attagene TRANS M06 internal marker reporter. The gist of the method: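 Human liver HepG2 cells bearing transiently transfected chimeric NR-GAL4 reporter units were treated with chemicals for 24 h. Total RNA was reverse-transcribed, reporter sequences amplified and labelled, then quantified by capillary electrophoresis. Activity was fitted upward relative to DMSO.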

In experiment [2] the target is Transcriptional activator Myb (Homo sapiens) (UniProt P10242). The experiment can be described thus: ATG_Myb_CIS: Attagene CIS-FACTORIAL HepG2 Assay for human Myeloblastosis (Myb) Proto-Oncogene Transcription Factor (AID 2282986). The following applies: HepG2 Attagene CIS-FACTORIAL Myb reporter transcription; actives raise or lower the signal. The gist of the method:
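Transiently transfected HepG2 cells carrying a multiplexed cis-promoter reporter set report endogenous Myb activity after 24 h compound exposure. Reporter mRNA is read by RT-PCR with capillary electrophoresis of fluorescent products, fitted bidirectionally against DMSO.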

The target of experiment [3] is Nuclear respiratory factor 1 (Homo sapiens) (UniProt Q16656). The experiment can be described thus: ATG_NRF1_CIS: Attagene CIS-FACTORIAL HepG2 Assay for human Nuclear Respiratory Factor 1 (NRF1) Orphan Gene (AID 2282987). The note with it: HepG2 NRF1 cis-element reporter, Attagene multiplex; actives raise or lower the signal. The gist of the method: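 HepG2 cells transiently transfected with multiple cis-regulated reporter units, exposed 24 h. Reporter mRNAs measured by RT-PCR, fluorescent labelling, HpaI digestion and capillary electrophoresis; bidirectional fitting against DMSO.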
Chain of Nuclear respiratory factor 1 (Homo sapiens) (Q16656 whole entry, looked up): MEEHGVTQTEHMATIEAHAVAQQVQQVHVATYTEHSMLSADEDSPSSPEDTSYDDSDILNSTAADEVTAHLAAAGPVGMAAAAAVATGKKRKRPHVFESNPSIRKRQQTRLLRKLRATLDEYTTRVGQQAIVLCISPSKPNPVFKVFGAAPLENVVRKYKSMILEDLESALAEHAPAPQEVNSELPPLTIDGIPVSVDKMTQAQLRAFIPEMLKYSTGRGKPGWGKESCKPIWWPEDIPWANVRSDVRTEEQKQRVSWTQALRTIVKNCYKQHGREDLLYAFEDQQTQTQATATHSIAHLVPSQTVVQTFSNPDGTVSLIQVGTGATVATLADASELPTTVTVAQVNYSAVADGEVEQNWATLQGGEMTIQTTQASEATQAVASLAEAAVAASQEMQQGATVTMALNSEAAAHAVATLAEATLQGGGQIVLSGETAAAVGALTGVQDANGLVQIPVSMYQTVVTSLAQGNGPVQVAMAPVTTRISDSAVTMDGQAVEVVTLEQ

A short description of experiment [4]: ATG_NFI_CIS: Attagene CIS-FACTORIAL HepG2 Assay for human Nuclear Factor I (NFI) (AID 2282989). The note with it: HepG2 cis-regulatory reporter, NFI response element transcription; actives raise or lower the signal. The gist of the method:
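Transfected HepG2 liver cells, exposed 24 h, supplied total RNA for oligo(dT) reverse transcription and reporter-specific PCR. Labelled, HpaI-cut fragments were sized by capillary electrophoresis; DMSO set the baseline for bidirectional fitting.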

Experiment [5] deals with Myc proto-oncogene protein (Homo sapiens) (UniProt P01106). In words: ATG_Myc_CIS: Attagene CIS-FACTORIAL HepG2 Assay for human Myelocytomatosis (Myc) Proto-Oncogene Transcription Factor (AID 2282990). The following applies: HepG2, Attagene cis-reporter transcription factor activity; actives raise or lower the signal. The method in brief: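 Multiplexed cis-reporter transcription in HepG2 cells after 24 h chemical treatment. Reporter mRNA measured by RT-PCR and capillary electrophoresis fluorescence; activity fitted bidirectionally against DMSO control.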
Chain of Myc proto-oncogene protein (Homo sapiens) (P01106 whole entry, looked up): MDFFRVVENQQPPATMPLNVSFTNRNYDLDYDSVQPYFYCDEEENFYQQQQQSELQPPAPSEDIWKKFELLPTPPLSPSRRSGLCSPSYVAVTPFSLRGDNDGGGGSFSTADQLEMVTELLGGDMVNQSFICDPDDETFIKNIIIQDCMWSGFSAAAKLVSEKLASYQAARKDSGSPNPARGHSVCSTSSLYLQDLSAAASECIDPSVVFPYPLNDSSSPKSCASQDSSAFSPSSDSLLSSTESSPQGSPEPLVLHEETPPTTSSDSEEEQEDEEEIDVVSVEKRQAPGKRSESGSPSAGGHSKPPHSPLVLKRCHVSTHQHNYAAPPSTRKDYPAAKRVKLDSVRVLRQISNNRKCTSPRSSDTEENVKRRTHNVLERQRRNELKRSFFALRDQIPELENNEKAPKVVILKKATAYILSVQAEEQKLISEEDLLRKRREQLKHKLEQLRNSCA

Experiment [6] is described as follows: ATG_NF_kB_CIS: Attagene CIS-FACTORIAL HepG2 Assay for human Nuclear Factor Kappa B (NF-kB) (AID 2282991). The following applies: HepG2 Attagene cis-factorial NF-kB reporter mRNA; actives raise or lower the signal. The gist of the method: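 HepG2 cells transfected with cis-promoter-driven reporter units, so endogenous transcription factor activity is measured. Reporter mRNA quantified 24 h after dosing by RT-PCR and capillary electrophoresis, with bidirectional fitting against DMSO.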

The nature of experiment [7]: ATG_NRF2_ARE_CIS: Attagene CIS-FACTORIAL HepG2 Assay for human Nuclear Factor Erythroid 2 Related Factor 2 (NFR2) response to Antioxidant Response Elements (ARE) (AID 2282992). The following applies: HepG2 Attagene ARE/NRF2 reporter, transcription factor activity; actives raise or lower the signal. The method in brief:
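Readout: reporter mRNA quantified by RT-PCR plus FAM-labelled primer extension, HpaI digestion and capillary electrophoresis, 24 h after dosing transfected HepG2 cells. Gain or loss of signal is fitted bidirectionally against DMSO baseline.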

For experiment [8], the target named is human Peroxisome Proliferator-activated Receptor alpha (PPARa), PPARA (gene 5465) (UniProt Q07869). In words: ATG_PPARa_TRANS: Attagene TRANS-FACTORIAL HepG2 Assay for human Peroxisome Proliferator-activated Receptor alpha (PPARa) (AID 2283001; active = hit-call score of the fitted dose curve at least 0.9, where 1 is the maximum). The method in brief:
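Cells (HepG2) are transfected with multiple reporter transcription units, exposed to chemical for 24 h, then total RNA is reverse-transcribed and amplified. Labelled products are quantified by capillary electrophoresis; induction is referenced to DMSO.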

In experiment [9] the target is Nuclear receptor subfamily 4 group A member 2 (Homo sapiens) (UniProt P43354). In words: ATG_NURR1_TRANS: Attagene TRANS-FACTORIAL HepG2 Assay for human Nuclear Receptor Related Protein 1 (NURR1) (AID 2282985; active = hit-call score of the fitted dose curve at least 0.9, where 1 is the maximum). The note with it: HepG2 Attagene TRANS reporter, mRNA readout. The method in brief: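 Chimeric NR-Gal4 fusion activity measured in HepG2 after 24 h treatment. Reporter transcripts detected by RT-PCR and capillary electrophoresis fluorescence; positive-direction curve fitting against DMSO.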
Chain of Nuclear receptor subfamily 4 group A member 2 (Homo sapiens) (P43354 whole entry, looked up, the tested form may be a part): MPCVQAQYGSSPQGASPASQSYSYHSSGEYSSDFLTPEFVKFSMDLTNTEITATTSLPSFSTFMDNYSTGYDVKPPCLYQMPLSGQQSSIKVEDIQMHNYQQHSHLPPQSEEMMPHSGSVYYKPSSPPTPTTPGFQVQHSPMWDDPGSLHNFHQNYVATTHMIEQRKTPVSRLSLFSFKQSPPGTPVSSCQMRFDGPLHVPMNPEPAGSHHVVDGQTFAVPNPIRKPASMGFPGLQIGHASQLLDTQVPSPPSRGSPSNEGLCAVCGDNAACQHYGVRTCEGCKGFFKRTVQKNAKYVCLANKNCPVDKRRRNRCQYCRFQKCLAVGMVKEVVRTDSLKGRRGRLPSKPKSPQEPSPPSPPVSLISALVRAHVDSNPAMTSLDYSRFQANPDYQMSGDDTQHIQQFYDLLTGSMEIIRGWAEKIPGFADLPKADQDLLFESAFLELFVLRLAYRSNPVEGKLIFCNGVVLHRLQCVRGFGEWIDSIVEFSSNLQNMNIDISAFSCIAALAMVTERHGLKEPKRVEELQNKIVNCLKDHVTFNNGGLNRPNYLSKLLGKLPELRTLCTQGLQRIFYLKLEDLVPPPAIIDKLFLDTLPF

Experiment [10] can be described thus: ATG_Oct_MLP_CIS: Attagene CIS-FACTORIAL HepG2 Assay for human Octamer-Binding Transcription Factor (Oct) (AID 2282993). The following applies: HepG2 Attagene cis-factorial Oct reporter, mRNA; actives raise or lower the signal. The gist of the method: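 Using HepG2 cells bearing transfected cis-reporter constructs, mRNA induction was read after 24 h by fluorescent RT-PCR and capillary electrophoresis, with DMSO defining baseline for gain- or loss-of-signal fits.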

In experiment [11] the target is Cellular tumor antigen p53 (Homo sapiens) (UniProt P04637). In words: ATG_p53_CIS: Attagene CIS-FACTORIAL HepG2 Assay for human p53 Transcription Factor (AID 2282994). The note with it: HepG2 p53 cis-element reporter, Attagene mRNA; actives raise or lower the signal. The method in brief:
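Read-out: reporter mRNA by RT-PCR plus capillary electrophoresis with fluorescence detection. Human HepG2 liver cells carried transfected multi-reporter cis-element constructs, dosed 24 h. Gain or loss of signal fitted bidirectionally against DMSO control.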

The nature of experiment [12]: BSK_3C_TissueFactor: BioMAP Diversity Plus: 3C Assay for Tissue Factor Biomarker Activity (AID 2282997). The following applies: BioMAP 3C HUVEC, tissue factor biomarker readout; actives raise or lower the signal. The gist of the method:
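Cells used were primary human umbilical vein endothelial cells. They were dosed with chemical, and after 24 h Tissue Factor was quantified by ELISA. Curves were fitted bidirectionally with DMSO as baseline.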

A short description of experiment [13]: BSK_3C_uPAR: BioMAP Diversity Plus: 3C Assay for Urokinase-type plasminogen activator receptor (uPAR) Biomarker Activity (AID 2282998). The following applies: BioMAP 3C HUVEC, uPAR biomarker ELISA; actives raise or lower the signal. The method in brief: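 In this endothelial cell-based assay, human umbilical vein primary cells were treated with chemicals and harvested at 24 h. uPAR was quantified using ELISA, with gains or losses fitted relative to DMSO controls.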
On the technique in general: An ELISA detects its analyte on a solid surface through an enzyme-linked reagent.

Experiment [14] can be described thus: BSK_4H_Eotaxin3: BioMAP Diversity Plus: 4H Assay for Eotaxin 3 Biomarker Activity (AID 2283000).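 Also: CCL26 protein level quantified by ELISA in parallel with SRB cytotoxicity check.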 The note with it: primary human endothelial cells (HUVEC); actives raise or lower the signal. The gist of the method: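 Endothelial primary cells (human umbilical vein) exposed to compound for 24 h. ELISA detection of Eotaxin-3.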
In experiment [15] the target is human Peroxisome Proliferator-activated Receptor delta (PPARd), PPARD (gene 5467) (UniProt Q03181). In words: ATG_PPARd_TRANS: Attagene TRANS-FACTORIAL HepG2 Assay for human Peroxisome Proliferator-activated Receptor delta (PPARd) (AID 2283002; active = hit-call score of the fitted dose curve at least 0.9, where 1 is the maximum). The method in brief:
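Multiplexed trans-activation format: HepG2 liver cells expressing exogenous NR-Gal4 chimeras and GAL4-UAS reporters were exposed for 24 h. Reporter mRNA was detected by RT-PCR with capillary electrophoresis fluorescence; activity fitted as gain of signal relative to DMSO.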

Experiment [16] in a line: ATG_M_32_TRANS: Attagene TRANS-FACTORIAL HepG2 Assay for M32 Transcription Factor (Internal Marker) (AID 2282984; active = hit-call score of the fitted dose curve at least 0.9, where 1 is the maximum;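 also: transcript level of a background control reporter unit measured by RT-PCR and capillary electrophoresis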). The note with it: HepG2 Attagene TRANS M32 internal marker reporter. The method in brief: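 After 24 h dosing of transfected HepG2 cells, total RNA was reverse-transcribed, reporter sequences PCR-amplified, 6-FAM labelled by primer extension and HpaI-digested before capillary electrophoresis. Signal increase over DMSO was fitted.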

Chain of human Peroxisome Proliferator-activated Receptor alpha (PPARa), PPARA (gene 5465) (Q07869 whole entry, looked up): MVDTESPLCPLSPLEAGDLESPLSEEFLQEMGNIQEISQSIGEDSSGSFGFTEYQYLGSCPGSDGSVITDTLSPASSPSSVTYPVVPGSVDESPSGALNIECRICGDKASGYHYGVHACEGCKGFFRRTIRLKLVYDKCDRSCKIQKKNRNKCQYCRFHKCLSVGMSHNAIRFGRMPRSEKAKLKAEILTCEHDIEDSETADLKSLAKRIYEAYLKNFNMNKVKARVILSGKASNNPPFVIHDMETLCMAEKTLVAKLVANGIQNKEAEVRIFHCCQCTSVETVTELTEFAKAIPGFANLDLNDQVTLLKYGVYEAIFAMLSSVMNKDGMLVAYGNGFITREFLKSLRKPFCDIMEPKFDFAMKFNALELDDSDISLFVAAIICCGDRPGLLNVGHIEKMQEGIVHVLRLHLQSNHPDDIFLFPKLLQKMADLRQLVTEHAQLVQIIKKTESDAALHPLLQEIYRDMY
Chain of Transcriptional activator Myb (Homo sapiens) (P10242 whole entry, looked up): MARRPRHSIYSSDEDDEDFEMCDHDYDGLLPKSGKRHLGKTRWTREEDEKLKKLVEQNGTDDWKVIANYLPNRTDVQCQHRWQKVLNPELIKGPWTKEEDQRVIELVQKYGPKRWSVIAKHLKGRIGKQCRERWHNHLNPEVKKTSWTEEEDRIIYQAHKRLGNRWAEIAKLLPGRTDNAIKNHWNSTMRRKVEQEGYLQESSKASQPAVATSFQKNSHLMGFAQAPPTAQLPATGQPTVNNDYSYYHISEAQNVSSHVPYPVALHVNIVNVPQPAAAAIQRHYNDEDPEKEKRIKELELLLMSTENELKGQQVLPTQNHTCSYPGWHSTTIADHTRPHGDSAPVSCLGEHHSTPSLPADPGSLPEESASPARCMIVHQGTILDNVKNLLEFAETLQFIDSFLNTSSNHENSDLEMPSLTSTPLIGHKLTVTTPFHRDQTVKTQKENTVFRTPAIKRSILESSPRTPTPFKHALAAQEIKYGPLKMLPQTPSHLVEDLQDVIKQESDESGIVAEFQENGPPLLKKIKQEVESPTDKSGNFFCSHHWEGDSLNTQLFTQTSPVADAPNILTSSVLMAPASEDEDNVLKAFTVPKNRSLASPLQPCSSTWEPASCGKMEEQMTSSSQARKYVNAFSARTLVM
Chain of Cellular tumor antigen p53 (Homo sapiens) (P04637 whole entry, looked up): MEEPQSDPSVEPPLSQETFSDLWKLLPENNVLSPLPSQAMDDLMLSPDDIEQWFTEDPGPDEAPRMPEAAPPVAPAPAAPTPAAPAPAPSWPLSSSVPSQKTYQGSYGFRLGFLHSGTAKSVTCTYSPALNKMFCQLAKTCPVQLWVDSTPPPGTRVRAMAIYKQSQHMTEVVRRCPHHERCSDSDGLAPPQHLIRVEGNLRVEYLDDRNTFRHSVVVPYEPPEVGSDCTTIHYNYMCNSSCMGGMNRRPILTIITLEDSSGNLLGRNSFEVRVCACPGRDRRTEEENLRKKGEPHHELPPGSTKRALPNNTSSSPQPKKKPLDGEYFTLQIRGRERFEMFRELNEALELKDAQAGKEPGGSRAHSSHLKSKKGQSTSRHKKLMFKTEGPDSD
Chain of human Peroxisome Proliferator-activated Receptor delta (PPARd), PPARD (gene 5467) (Q03181 whole entry, looked up, the tested form may be a part): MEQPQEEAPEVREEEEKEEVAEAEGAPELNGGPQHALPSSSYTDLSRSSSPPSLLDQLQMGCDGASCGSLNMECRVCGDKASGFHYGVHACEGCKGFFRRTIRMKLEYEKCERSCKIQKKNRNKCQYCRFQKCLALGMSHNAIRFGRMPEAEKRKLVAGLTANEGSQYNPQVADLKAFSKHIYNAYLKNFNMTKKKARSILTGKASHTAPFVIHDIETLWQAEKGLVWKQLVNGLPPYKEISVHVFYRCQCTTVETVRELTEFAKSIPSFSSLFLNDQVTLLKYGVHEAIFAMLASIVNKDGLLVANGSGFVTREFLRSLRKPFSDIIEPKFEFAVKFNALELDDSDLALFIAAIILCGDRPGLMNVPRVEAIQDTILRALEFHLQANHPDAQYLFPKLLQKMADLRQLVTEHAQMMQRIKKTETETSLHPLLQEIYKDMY

On to `Cc1ccc(N)cc1Cl`, for which the molecule was classed as inactive in experiment [1], in [2], in experiment [3], in experiment [4], in [5] and in experiment [6]. Further, the molecule was called inactive in [7] and in experiment [8].
On to `BrCCBr`, for which the result in experiment [9], in experiment [2], in [3], in experiment [4], in [5] and in [6] was inactive. In addition, the outcome in experiment [7], in experiment [10], in [11], in [12], in [13] and in experiment [14] was inactive. The call in experiment [8] and in experiment [15] was inactive.
For `C1CCC(NC2CCCCC2)CC1`, the outcome in [16], in experiment [2], in experiment [3], in experiment [4], in experiment [5] and in [7] was inactive. Further, the call in experiment [10], in experiment [11] and in experiment [8] was inactive.
`CC(C)OC(=O)Nc1ccccc1`: the call in experiment [1], in [16], in experiment [2], in experiment [3], in experiment [4] and in [5] was inactive. The call in experiment [6], in [7] and in experiment [11] was inactive.
The AC50 is the midpoint of the concentration-response curve, whichever way the signal moves. Regarding `CNC(=O)O/N=C/C(C)(C)S(C)=O` (stereo unspecified), the molecule was classed as inactive in [1], in [2], in experiment [3], in experiment [4], in experiment [5] and in experiment [6]. In addition, the outcome in experiment [11] and in [8] was inactive. For the same molecule, the AC50 in experiment [7] is 55.1 µM (active).
Regarding `O=[N+]([O-])c1ccc(O)c([N+](=O)[O-])c1`, the call in experiment [1], in experiment [2], in experiment [3], in [4], in [5] and in experiment [6] was inactive. The call in [7], in experiment [10], in [11], in experiment [12], in [13] and in experiment [14] was inactive.
With `COC(=O)c1sccc1S(=O)(=O)NC(=O)Nc1nc(C)nc(OC)n1`, the call in experiment [9], in [2], in experiment [3], in experiment [4], in experiment [5] and in experiment [6] was inactive. Further, the outcome in [7], in experiment [10], in experiment [11], in [12], in experiment [13] and in experiment [14] was inactive. Further, the molecule was called inactive in experiment [15].
For the molecule `O=[N+]([O-])c1c(Cl)c(Cl)cc(Cl)c1Cl`, the molecule was classed as inactive in experiment [16], in experiment [2], in experiment [3], in [4], in experiment [5] and in [6]. Moreover, the result in experiment [11], in experiment [8] and in [15] was inactive. Besides, the AC50 in experiment [7] is 57.3 µM (active).
Regarding `Fc1ccc(C2(Cn3cncn3)OC2c2ccccc2Cl)cc1` (stereo unspecified), the call in experiment [9], in [2], in [3], in experiment [4], in [5] and in [6] was inactive. In addition, the result in experiment [10] was inactive.
As for `Nc1cccc(Cl)c1`, the call in [16], in experiment [9], in [2], in [3], in experiment [4] and in experiment [5] was inactive. Further, the molecule was called inactive in experiment [6], in experiment [7], in experiment [11] and in experiment [8].
